Compound activity: PubChem, SRMLSC
NADH enzymes – inhibitors of PK/LDH coupling enzymes, profiling panel, artefact control, biochemical, MLSMR library; coupled PK/LDH NADH assays, four targets; IC50, µM (highest dose often 10 µM), for inactives: at the top dose inhibition; 65,000 tested, 0.02% active; AID 774, 2007;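 active = single-dose screening hits from any of four coupled enzyme assays that gave an IC50 when retested across doses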;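 note: the DPM-DC format reads NADH fluorescence rather than 340 nm absorbance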
Spn PMK inh – S. pneumoniae PMK inhibitors, primary screen, biochemical, mevalonate pathway, pilot trial included | inhibition, % at 10 µM | 65,000 tested, 0.49% active | phosphomevalonate kinase (Streptococcus pneumoniae D39) | purified PMK, PK/LDH-coupled NADH absorbance 340 nm;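 active = top-ranked compounds by inhibition in the single 10 µM screen, taking a fixed number of the strongest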;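 note: 0% = full reaction with DMSO carrier and 100% = background rate without enzyme reaction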
Spn DPM-DC inh – S. pneumoniae DPM-DC inhibitors, primary screen, biochemical, PK/LDH-coupled NADH fluorescence. calls only at 10 µM. purified DPM-DC. diphosphomevalonate decarboxylase (Streptococcus pneumoniae D39). 65,000 tested, 0.49% active;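 active = the 320 compounds with the highest percent inhibition in the single-dose primary screen, excluding strongly autofluorescent ones, cut at about 32% in these data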;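 note: kinetic rate of NADH fluorescence loss reporting ADP formed by the decarboxylase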
Abs 340nm – compound light absorbance at 340 nm, profiling panel, artefact control, biochemical, MLSMR library, data from PS, PMK, MK assays; compound absorbance at 340 nm, fold over control; fold change at 10 µM; 65,000 tested, under 10 active;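 active = at 10 µM dose, initial 340 nm absorbance at least 2 fold that of control wells; inactive = change under 2 fold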;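 note: initial absorbance extrapolated from kinetic A340 decline of NADH oxidation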
Fluor 339 460 – intrinsic fluorescence of library compounds, ex339/em460 – biochemical, MLSMR library, data from DPM-DC assay, artefact control, profiling panel. fluorescence fold increase at 10 µM. compound autofluorescence, ex339/em460 nm, NADH buffer; stronger effect = higher value; 1 = no-compound wells, NADH background. 65,000 tested, 5.5% active;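 active = at 10 µM, mean starting fluorescence two-fold or more over control wells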;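 note: signal is the first read of a kinetic run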
MK inhibit – S. pneumoniae MK inhibitors, primary screen, biochemical, PK/LDH-coupled NADH absorbance | mevalonate kinase [Streptococcus pneumoniae D39] | purified MK, PK/LDH-coupled NADH absorbance 340 nm | inhibition, % at 10 µM | 65,000 tested, 0.48% active | AID 555, 2006;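 active = ranked among the strongest by inhibition in the single 10 µM screen, a fixed top-ranked set picked for dose follow-up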
* hit, by the source's call; i = inactive; / = no result shown; + = active, no number. An excerpt weighted towards active compounds, which were near 6.8% of everything screened.

SMILES	NADH enzymes	Spn PMK inh	Spn DPM-DC inh	Abs 340nm	Fluor 339 460	MK inhibit
COc1ccc(-c2nc(C#N)c(N3CCCCCC3)o2)cc1OC	15.0%	16.0	/	1.07	3.85*	13.0
CC(C(=O)O)n1nc2ccccc2n1 (configuration not stated)	8.0%	10.0	i	1	1.1	14.0
Nc1c(C(=O)OCC2CCCO2)c2nc3ccccc3nc2n1C1CCCCC1 (configuration not stated)	10.0%	14.0	/	1.11	2.1*	6.0
O=C(CC(=O)c1ccccc1)Nc1ccc2c(c1)OCCO2	5.0%	15.0	i	1.03	1.2	0.0
NC(=O)c1oc2ccccc2c1NC(=O)c1nc2ccccc2s1	2.0%	4.0	i	1.12	2.65*	2.0
COc1cc(C(=O)N2CCC(NC(=O)C(Cc3ccccc3C)NC(C)=O)CC2)cc(OC)c1OC (configuration not stated)	6.0%	12.0	i	1.02	1.05	6.0
NC(=O)c1cc2ccc(O)cc2oc1=NCc1ccccc1	10.0%	19.0	/	1.03	4.64*	0.0
N#Cc1c(-c2ccco2)c2c([nH]c1=S)CCCC2	14.0%	16.0	i	1.01	1.12	14.0
Cn1cc(C(=O)NCCN2CCN(c3cccc(Cl)c3)CC2)c2c3ccccc3n(C)c2c1=O	2.0%	5.0	i	1.08	2*	0.0
COc1ccc(-c2cc3nc4c(c(=O)n3[nH]2)CCC4)cc1	7.0%	0.0	/	1.03	2.1*	13.0
CCOC(=O)C1=C(N)OC2=C(C(=O)CCC2)C1c1cccnc1 (configuration not stated)	4.0%	0.0	i	1.03	1.12	12.0
COc1cc2nc(N3CCNCC3)nc(N)c2cc1OC	5.0%	1.0	/	1.09	3.96*	9.0
Fc1ccc2c(c1)[C@H]1OCC[C@H]1[C@@H](c1ccco1)N2	12.0%	2.0	i	1.03	2.67*	10.0
CCOc1ccc2[nH]c(=O)c(CN(CCN3CCOCC3)Cc3nnnn3C(C)(C)CC)cc2c1	11.0%	15.0	i	1.03	2.61*	6.0
CCOC(=O)c1ccc(NC(=O)N2CCN(Cc3cccc(F)c3)CC2)cc1	2.0%	7.0	i	1	1	2.0
CCOc1ccc(C(C)NC(=O)CCC(=O)O)cc1 (configuration not stated)	8.0%	19.0	i	1.03	1.15	4.0
N#Cc1c(-c2cccnc2)c2c([nH]c1=S)CCCC2	42.0%	0.0	+	1.06	1.16	80.0*
Cc1ccc(C)c(S(=O)(=O)C(C#N)c2nc3ccccc3nc2N2CCOCC2)c1 (configuration not stated)	3.0%	0.0	i	1.05	1.24	7.0
CCc1ccc(C(=O)NCc2cccs2)s1	11.0%	5.0	i	0.99	1.1	27.0
CSC1=C(C#N)C(C)CC(=O)N1 (configuration not stated)	1.0%	6.0	i	1	1.04	9.0
COc1ccc(-c2nnc(NC(=O)C(C)C)s2)c(OC)c1	17.0%	8.0	/	1.11	2.09*	26.0
COC(=O)c1ccc(Nc2cc(C)nc(-c3ccccc3O)n2)cc1	79.0%	92.0	+	1.13	1.77	81.0*
O=C(NCc1cccs1)c1cc2c(s1)-c1ccccc1OC2	4.0%	1.0	/	1.02	2.44*	5.0
COc1cc2cc(C(c3nnnn3C3CCCC3)N3CCCCC3)c(=O)[nH]c2cc1OC (configuration not stated)	6.0%	5.0	/	1.15	3.54*	6.0
COc1cc(NS(=O)(=O)c2cccc3nsnc23)c(C(=O)O)cc1OC	4.0%	10.0	i	0.97	0.99	1.0
SMILES	NADH enzymes	Spn PMK inh	Spn DPM-DC inh	Abs 340nm	Fluor 339 460	MK inhibit
O=c1c2cc(Cl)ccc2oc2nc3n(c(=O)c12)CCCS3	11.0%	7.0	i	1.13	2.6*	7.0
COC(=O)c1[nH]c2cccc(OC)c2c1NC(=O)CN1CC2(C)CC1CC(C)(C)C2 (configuration not stated)	6.0%	4.0	i	1.03	2.01*	1.0
c1ccc(Cn2c(-c3cccs3)nc3nc4ccccc4nc32)cc1	7.0%	5.0	/	1.03	3.71*	9.0
COc1cccc(C2=CC(c3ccc(N(C)C)cc3)n3ncnc3N2)c1 (configuration not stated)	10.0%	8.0	i	1.09	2.08*	13.0
CCOc1cc(C(=O)NCCN2CCOCC2)cc(OCC)c1OCC	18.0%	3.0	i	1.02	1.06	50.0*
COc1ccc(Oc2nc(Oc3ccc(OC)cc3)nc(Oc3ccc(OC)cc3)n2)cc1	2.0%	0.0	i	1.01	1.07	3.0
COc1ccc(Nc2nc(C(=O)NCCCN3CCOCC3)cs2)cc1	7.0%	14.0	i	0.94	1.08	8.0
COc1ccc(N2CCN(C3CC(=O)NC3=O)CC2)cc1 (configuration not stated)	6.0%	0.0	i	1	1.05	11.0
CCCn1cnc2c(cnn2-c2ccc(F)cc2)c1=O	4.0%	27.0*	i	0.97	1.04	6.0
CCOC(=O)c1oc2ccc3c(c2c1C)C(=O)CC1(CCN(C(=O)OCC)CC1)O3	5.0%	5.0	i	1.03	1.47	9.0
COc1ccc(C2C3=C(CC(C)(C)CC3=O)Nc3c2c(=O)[nH]c2nc(C)nn32)cc1 (configuration not stated)	16.0%	5.0	i	1.05	2.54*	15.0
COCCCNC(=O)CCCn1c(=O)[nH]c2ccccc2c1=O	5.0%	13.0	i	0.99	1.11	2.0
CCOCCCNC(=O)C(c1ccccc1)N(Cc1ccc2c(c1)OCO2)C(=O)CNC(C)=O (configuration not stated)	4.0%	0.0	i	1.02	1.06	13.0
N#Cc1nc(COc2ccc(F)cc2)oc1N1CCCC1	6.0%	10.0	i	0.98	1.09	7.0
COCCOC(=O)C1=C(C)NC2=C(C(=O)CC(c3cccs3)C2)C1c1ccsc1 (configuration not stated)	12.0%	12.0	i	1.05	2.39*	2.0
COc1cccc2cc(C(=O)N3CCN(c4ccccc4F)CC3)c(=O)oc12	10.0%	29.0*	i	1.04	1.16	0.0
CCOC(=O)COc1ccc2c3c(c(=O)oc2c1C)CCC3	9.0%	6.0	i	1.09	2.26*	0.0
